Measured values reported in PubChem BioAssay (Tox21).
Where “and” joins values, the source holds several entries; their conditions need not be identical. Equal values may be shown once. Inconclusive results are not listed. Entries that show only a call come without a potency. More than one record can exist for a structure, and the calls need not agree. Calls of active or inactive are those of the source. Unless noted, calls follow the shape of the full dose curve.

Tests used:
[1] = Nuclear factor erythroid 2-related factor 2/antioxidant responsive element (Nrf2/ARE) small molecule agonists: qHTS cell viability counter screen in human keratinocytes (AID 1919968; active = well fitted curve in the direction sought with a large enough effect in the repeat runs; an effect the other way counts as inactive or inconclusive; also: nearly all actives have a fitted effect of over 55% in size; also: potency is read from the fitted curve at half-maximal effect)
Procedure, shortened: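 KeratinoSens cells (HaCaT keratinocytes stably carrying an ARE-luciferase reporter) were seeded at 1,500 cells/well and rested 5 h at 37 C/5% CO2. They were then exposed to compounds in DMSO for 23 h. Viability was read by CellTiter-Fluor fluorescence after 1 h.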

[2] = molecular target: Gonadotropin-releasing hormone receptor (Homo sapiens) (UniProt P30968); assay: Human gonadotropin-releasing hormone receptor (GnRHR) small molecule agonists, calcium flux assay in GnRHR-HEK293 cells (AID 1920063); also: nearly all actives have a fitted effect of over 35% in size; also: potency is read from the fitted curve at half-maximal effect
Chain of Gonadotropin-releasing hormone receptor (Homo sapiens) (P30968 whole entry, looked up): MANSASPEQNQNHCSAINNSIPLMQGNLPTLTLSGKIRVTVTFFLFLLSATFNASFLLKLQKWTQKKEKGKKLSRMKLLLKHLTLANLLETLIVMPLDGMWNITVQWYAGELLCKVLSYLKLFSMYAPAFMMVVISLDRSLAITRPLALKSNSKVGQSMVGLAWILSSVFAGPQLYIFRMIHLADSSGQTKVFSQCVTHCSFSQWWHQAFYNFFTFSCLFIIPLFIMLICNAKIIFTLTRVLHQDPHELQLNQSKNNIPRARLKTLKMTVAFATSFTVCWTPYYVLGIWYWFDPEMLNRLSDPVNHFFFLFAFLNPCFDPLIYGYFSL
Procedure, shortened: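 HEK293 cells stably expressing human GnRHR were plated 18 h at 37 °C, loaded with calcium dye 1 h at 37 °C, then given compound in agonist mode; fluorescence (Ex/Em 480/540) read kinetically for 3 min at 1 s intervals.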

[3] = molecular target: KiSS-1 receptor (Homo sapiens) (UniProt Q969F8); assay: Human kisspeptin (KISS1R) small molecule agonists, calcium flux assay in KISS1R-HEK293 cells (AID 1920064; active = well fitted curve in the direction sought with a large enough effect in the repeat runs; an effect the other way counts as inactive or inconclusive; also: potency is read from the fitted curve at half-maximal effect)
Chain of KiSS-1 receptor (Homo sapiens) (Q969F8 whole entry, looked up): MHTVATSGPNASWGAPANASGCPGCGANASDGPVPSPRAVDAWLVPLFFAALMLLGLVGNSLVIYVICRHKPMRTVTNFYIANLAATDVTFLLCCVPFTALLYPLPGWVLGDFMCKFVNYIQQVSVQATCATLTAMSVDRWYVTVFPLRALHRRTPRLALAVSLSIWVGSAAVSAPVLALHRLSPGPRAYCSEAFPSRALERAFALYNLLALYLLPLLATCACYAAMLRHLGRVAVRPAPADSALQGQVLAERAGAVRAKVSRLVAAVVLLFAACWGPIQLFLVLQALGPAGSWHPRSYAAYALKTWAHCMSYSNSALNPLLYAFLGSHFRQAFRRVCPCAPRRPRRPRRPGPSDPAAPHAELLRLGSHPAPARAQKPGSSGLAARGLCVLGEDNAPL
Procedure, shortened: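 HEK293 cells stably expressing human KISS1R were plated 18 h at 37 °C, loaded with calcium dye for 1 h at 37 °C, then given compound by pin tool. Fluorescence (Ex/Em 480/540) was read kinetically for 3 min.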

[4] = G protein-coupled receptor (GPCR) small molecule agonists, calcium flux assay: HEK293 wild type cell line counter screen (AID 1920065); also: potency is read from the fitted curve at half-maximal effect
Procedure, shortened: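 Cells were plated and cultured 18 h at 37 C/5% CO2, then loaded with calcium dye for 1 h at 37 C. Compounds in DMSO were pin-transferred in agonist mode, and fluorescence (Ex/Em 480/540) was read kinetically for 3 min at 1 s intervals.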

[5] = p53 small molecule agonists, cell-based qHTS assay with human liver microsomes (AID 1963577);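 also: p53 response element beta-lactamase reporter cells with liver microsomes plus NADPH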
Procedure, shortened: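 In this qHTS, p53 response-element beta-lactamase cells receive test compound together with a microsome/NADPH activating system (0.5 mg/mL final each) and are incubated 16 h at 37 C before LiveBLAzer fluorescence detection.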

[6] = p53 small molecule agonists, cell-based qHTS assay with rat liver microsomes (AID 1963578)
Procedure, shortened: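 Agonist mode in p53RE-bla reporter cells, with compounds co-incubated 16 h at 37 C alongside 0.5 mg/mL rat liver microsomes and 0.5 mg/mL NADPH (final), followed by a 2 h LiveBLAzer detection step.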

[7] = p53 small molecule agonists, cell-based qHTS assay with human liver microsomes: qHTS cell viability counter screen (AID 1963579); also: nearly all actives have a fitted effect of over 45% in size; also: potency is read from the fitted curve at half-maximal effect
Procedure, shortened: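 Metabolically activated exposure: compounds, human liver microsomes and NADPH (0.5 mg/mL final apiece) were added to p53RE-bla cells seeded 5 h earlier, left 16 h at 37 C, and then assessed for viability by CellTiter-Glo luminescence.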

[8] = p53 small molecule agonists, cell-based qHTS assay: qHTS cell viability counter screen (AID 1963581); also: nearly all actives have a fitted effect of over 45% in size
Procedure, shortened: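 p53RE-bla HCT-116 cells were exposed to compounds for 16 h at 37 C; after the beta-lactamase FRET read in the same wells, CellTiter-Glo was added and luminescence (intracellular ATP) read after 30 min at room temperature.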

[9] = cAMP Responsive Elements (CRE) small molecule agonists, cell-based qHTS assay (AID 1963590)
Procedure, shortened: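 CRE-bla HEK 293T cells in DMEM with 10% dialyzed FBS, NEAA, pyruvate and 25 mM HEPES were plated 18 h at 37 C/5% CO2, then exposed to compounds in DMSO for 3 h before LiveBLAzer B/G FRET substrate addition.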

[10] = cAMP Responsive Elements (CRE) small molecule antagonists, cell-based qHTS assay (AID 1963591; active = well fitted inhibition curve with a large enough effect in the signal ratio in the repeat runs, not every such curve was filed as active; the % refers to the signal ratio)
Procedure, shortened: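 CRE-bla HEK293T cells were plated 18 h at 37 °C/5% CO2, pinned with compound in DMSO, then stimulated with NKH477 at 0.25 uM final for 3 h. LiveBLAzer B/G FRET substrate was added and plates incubated 2 h at room temperature.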

[11] = molecular target: Beta-2 adrenergic receptor (Homo sapiens) (UniProt P07550); assay: Adrenergic beta2 receptor (ADRB2) small molecule antagonists, cell-based qHTS assay (AID 1963592); also: series mostly up to about 92 µM; nearly all actives have a fitted effect of over 50% in size
Chain of Beta-2 adrenergic receptor (Homo sapiens) (P07550 whole entry, looked up): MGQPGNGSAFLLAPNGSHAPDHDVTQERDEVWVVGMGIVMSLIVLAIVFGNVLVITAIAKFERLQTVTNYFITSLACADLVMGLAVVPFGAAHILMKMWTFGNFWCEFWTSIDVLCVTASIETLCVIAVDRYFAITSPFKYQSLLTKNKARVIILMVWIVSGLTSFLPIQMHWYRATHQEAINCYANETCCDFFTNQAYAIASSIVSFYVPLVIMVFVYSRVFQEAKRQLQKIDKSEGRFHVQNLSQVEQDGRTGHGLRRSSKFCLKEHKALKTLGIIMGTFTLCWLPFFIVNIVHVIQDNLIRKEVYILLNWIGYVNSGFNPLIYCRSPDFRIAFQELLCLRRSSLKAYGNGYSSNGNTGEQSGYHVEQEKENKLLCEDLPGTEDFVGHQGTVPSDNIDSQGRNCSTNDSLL
Procedure, shortened: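 Cells (CHO, stable ADRB2 overexpression) incubated 18-20hr at 37C; compounds added from DMSO; agonist mix (1nM isoproterenol, 100uM IBMX, 25uM Ro-20-1724) added; 0.5hr RT; d2-cAMP and anti-cAMP-cryptate added; 1hr RT; 665/615 nm read.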

[12] = molecular target: Beta-2 adrenergic receptor (Homo sapiens) (UniProt P07550); assay: Adrenergic beta2 receptor (ADRB2) small molecule agonists, cell-based qHTS assay (AID 1963593);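 also: CHO cells stably overexpressing human ADRB2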
Procedure, shortened: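 CHO cells stably over-expressing ADRB2 were plated overnight at 37C, then dosed with compounds plus a stimulation mix containing 100uM IBMX and 25uM Ro-20-1724 for 0.5hr at room temperature. cAMP was measured by HTRF competition, 1hr.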

[13] = molecular target: D(2) dopamine receptor (Homo sapiens) (UniProt P14416); assay: Dopamine D2 receptor (DRD2) small molecule agonists, cell-based qHTS assay (AID 1963594); also: nearly all actives have a fitted effect of over 35% in size; also: potency is read from the fitted curve at half-maximal effect
Chain of D(2) dopamine receptor (Homo sapiens) (P14416 whole entry, looked up): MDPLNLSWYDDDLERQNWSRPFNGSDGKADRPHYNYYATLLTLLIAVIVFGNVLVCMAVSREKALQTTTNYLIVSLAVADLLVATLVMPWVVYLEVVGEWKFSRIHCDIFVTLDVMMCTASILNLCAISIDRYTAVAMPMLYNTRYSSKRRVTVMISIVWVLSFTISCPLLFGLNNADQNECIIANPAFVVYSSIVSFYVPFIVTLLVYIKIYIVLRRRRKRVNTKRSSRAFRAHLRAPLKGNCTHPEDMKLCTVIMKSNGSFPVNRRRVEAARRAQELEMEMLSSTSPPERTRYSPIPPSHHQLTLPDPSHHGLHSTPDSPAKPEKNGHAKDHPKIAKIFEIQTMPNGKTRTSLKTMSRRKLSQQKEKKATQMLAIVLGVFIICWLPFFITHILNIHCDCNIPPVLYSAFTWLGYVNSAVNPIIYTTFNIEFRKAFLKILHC
Procedure, shortened: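 HEK293 cells stably expressing DRD2 were cultured 24 h at 37 C, then given Ro20-1724 (0.1 mM final) and compounds for 10 min at room temperature. NKH477 (200nM) was then added for 30 min. cAMP was read by HTRF.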

[14] = molecular target: D(2) dopamine receptor (Homo sapiens) (UniProt P14416); assay: Dopamine D2 receptor (DRD2) small molecule antagonists, cell-based qHTS assay (AID 1963595; active = well fitted inhibition curve with a large enough effect in the signal ratio in the repeat runs, with a control signal flat; the % refers to the signal ratio; also: potency is read from the fitted curve at half-maximal effect)
Procedure, shortened: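 In this cell-based antagonist screen, compounds act for 10 min at room temperature before a 30 min challenge with 12 nM quinpirole and 200 nM NKH477. cAMP is quantified by HTRF competition in DRD2-HEK293 cells containing 0.1 mM Ro20-1724.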

[15] = p53 small molecule agonists, cell-based qHTS assay (AID 1963582; active = well fitted activation curve with a large enough effect in the signal ratio in the repeat runs, not every such curve was filed as active; the % refers to the signal ratio)
Procedure, shortened: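 p53RE-bla beta-lactamase reporter cells rested 5 h at 37 C/5% CO2, then received compounds in DMSO by pin transfer and were incubated 16 h at 37 C. LiveBLAzer B/G FRET substrate was loaded for 2 h at room temperature before fluorescence reading.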

[16] = molecular target: 5-hydroxytryptamine receptor 2A (Homo sapiens) (UniProt P28223); assay: 5-hydroxytryptamine receptor 2A (HTR2A) small molecule antagonists, cell-based qHTS assay (AID 1963586); also: nearly all actives have a fitted effect of over 45% in size
Chain of 5-hydroxytryptamine receptor 2A (Homo sapiens) (P28223 whole entry, looked up): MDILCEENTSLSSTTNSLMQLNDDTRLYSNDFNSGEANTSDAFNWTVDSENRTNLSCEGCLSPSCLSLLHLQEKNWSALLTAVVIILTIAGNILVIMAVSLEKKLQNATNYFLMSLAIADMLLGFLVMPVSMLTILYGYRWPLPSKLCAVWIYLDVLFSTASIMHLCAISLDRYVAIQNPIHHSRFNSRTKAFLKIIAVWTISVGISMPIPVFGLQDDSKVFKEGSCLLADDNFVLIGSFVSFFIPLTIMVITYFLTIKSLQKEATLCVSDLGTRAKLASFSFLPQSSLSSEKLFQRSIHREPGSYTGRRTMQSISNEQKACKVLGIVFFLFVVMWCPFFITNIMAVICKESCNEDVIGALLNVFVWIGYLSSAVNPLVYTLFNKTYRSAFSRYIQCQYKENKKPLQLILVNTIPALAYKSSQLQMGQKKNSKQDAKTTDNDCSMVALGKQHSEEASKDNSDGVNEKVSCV
Procedure, shortened: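 Antagonist-mode intracellular calcium assay: DOI (4 nM) added after 5 min compound pre-incubation at room temperature to dye-loaded HTR2A-CHO cells. Fluorescence followed for 3 min, sampled every second.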

[17] = molecular target: 5-hydroxytryptamine receptor 2A (Homo sapiens) (UniProt P28223); assay: 5-hydroxytryptamine receptor 2A (HTR2A) small molecule agonists, cell-based qHTS assay (AID 1963587); also: nearly all actives have a fitted effect of over 30% in size; also: potency is read from the fitted curve at half-maximal effect
Procedure, shortened: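 HTR2A-CHO cells, plated 18 h at 37 C/5% CO2, dye-loaded 1 h at 37 C; compounds in DMSO added by pin tool (agonist mode). Intracellular calcium flux read as kinetic fluorescence on FDSS over 2 min at 1 s intervals.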

[18] = molecular target: Muscarinic acetylcholine receptor M1 (Homo sapiens) (UniProt P11229); assay: Cholinergic receptor muscarinic 1 (CHRM1) small molecule antagonists, cell-based qHTS assay (AID 1963588); also: nearly all actives have a fitted effect of over 40% in size
Chain of Muscarinic acetylcholine receptor M1 (Homo sapiens) (P11229 whole entry, looked up): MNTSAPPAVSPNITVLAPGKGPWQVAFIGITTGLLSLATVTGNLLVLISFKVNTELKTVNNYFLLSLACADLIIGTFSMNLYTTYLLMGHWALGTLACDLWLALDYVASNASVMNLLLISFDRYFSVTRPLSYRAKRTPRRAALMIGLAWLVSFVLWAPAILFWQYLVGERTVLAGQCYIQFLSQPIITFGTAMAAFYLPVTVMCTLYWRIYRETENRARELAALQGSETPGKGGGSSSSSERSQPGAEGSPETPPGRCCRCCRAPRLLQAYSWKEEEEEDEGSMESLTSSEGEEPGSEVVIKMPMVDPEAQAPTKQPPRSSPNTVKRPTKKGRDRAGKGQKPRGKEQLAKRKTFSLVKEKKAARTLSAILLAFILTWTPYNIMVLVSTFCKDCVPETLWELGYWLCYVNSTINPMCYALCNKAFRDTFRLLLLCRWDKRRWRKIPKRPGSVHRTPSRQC
Procedure, shortened: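 CHRM1-CHO calcium-flux assay, antagonist mode. Cells were seeded 18 h, dye-loaded 1 h at 37 C and given compound for 5 min at RT, then acetylcholine was added at 50nM. FDSS fluorescence was read 3 min; 15 concentrations, three runs.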

[19] = molecular target: Muscarinic acetylcholine receptor M1 (Homo sapiens) (UniProt P11229); assay: Cholinergic receptor muscarinic 1 (CHRM1) small molecule agonists, cell-based qHTS assay (AID 1963589); also: nearly all actives have a fitted effect of over 35% in size; also: potency is read from the fitted curve at half-maximal effect
Procedure, shortened: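 CHO cells stably expressing human CHRM1, seeded 18 h at 37 C/5% CO2, dye-loaded 1 h at 37 C, then given compound in agonist mode; intracellular calcium fluorescence read kinetically at 1 s intervals. Fifteen concentrations, three independent runs.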

[20] = p53 small molecule agonists, cell-based qHTS assay with rat liver microsomes: qHTS cell viability counter screen (AID 1963580); also: nearly all actives have a fitted effect of over 45% in size
Procedure, shortened: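 p53RE-bla HCT-116 cells (4,000/well) rested 5 h at 37 C, then given Tox21 compounds in DMSO with rat liver microsomes (0.5 mg/mL final) plus NADPH (0.5 mg/mL final) for 16 h at 37 C. Viability read by CellTiter-Glo luminescence after 30 min at room temperature.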

| SMILES | Potency [1] | Potency [2] | Potency [3] | Potency [4] | Potency [5] | Potency [6] | Potency [7] | Potency [8] | Potency [9] | Potency [10] | Potency [11] | Potency [12] | Potency [13] | Potency [14] | Potency [15] | Potency [16] | Potency [17] | Potency [18] | Potency [19] | Potency [20] |
| --- | --- | --- | --- | --- | --- | --- | --- | --- | --- | --- | --- | --- | --- | --- | --- | --- | --- | --- | --- | --- |
| CN(C)CCCN1c2ccccc2CCc2ccc(Cl)cc21 | 61.1 µM (active) | inactive | inactive | inactive | inactive | inactive | 40.8 µM (active) and inactive | inactive | inactive | inactive | inactive | inactive | inactive | 61.1 µM (active) and 18.8 µM (active) |  |  |  |  |  |  |
| O=C(/C=C/c1ccccc1)OCCc1ccccc1 | inactive | inactive | inactive | inactive | inactive | inactive | inactive | inactive | inactive |  | inactive |  |  |  | inactive | inactive | inactive | inactive | inactive |  |
| CCN(CC)c1ccc2c(-c3ccccc3C(=O)O)c3ccc(=[N+](CC)CC)cc-3oc2c1 | 15.4 µM (active) | 34.7 µM (active) | 49 µM (active) | 34.7 µM (active) | inactive | inactive |  | inactive | inactive | inactive |  |  | 58.8 µM (active) |  | inactive | inactive | 49 µM (active) | inactive | 43.6 µM (active) | inactive |
| CCN(CC)CCNC(=O)c1c(C)[nH]c(/C=C2\C(=O)Nc3ccc(F)cc32)c1C | 29.8 µM (active) | inactive | inactive | inactive | inactive | inactive | inactive | inactive | inactive | inactive |  |  |  |  | inactive |  | inactive |  | inactive |  |
| COC(C)CCO (stereo not given) | inactive | inactive | inactive | inactive | inactive | inactive | inactive |  | inactive | inactive | inactive | inactive | inactive |  | inactive | inactive |  | inactive | inactive |  |
| CCC(C)OC(=O)N1CCCCC1CCO (stereo not given) | inactive | inactive | inactive | inactive | inactive | inactive | inactive | inactive | inactive | inactive | inactive |  | inactive | inactive | inactive | inactive | inactive |  | inactive |  |
| CC(=O)Oc1ccc(C(=C2CCCCC2)c2ccc(OC(C)=O)cc2)cc1 | inactive | inactive | inactive | inactive | inactive | inactive |  | inactive | inactive | inactive | inactive | inactive | inactive | inactive | inactive | inactive | inactive |  | inactive | inactive |
| C=CCCCCCCC=C | inactive | inactive | inactive | inactive | inactive | inactive | inactive | inactive | inactive | inactive | inactive |  | inactive | inactive | inactive |  | inactive |  | inactive |  |
